This is a sample that favours compounds with a hit; in the whole collection about 3% have one here.
zVAD death inh: L929 zVAD cell death inhibition; L929 zVAD necroptosis rescue, ATP luminescence, 24 h; with zVAD 60 µM; viability rescue, % at 10 µM; 220,000 compounds, 0.38% hits; AID 1377;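 active = activation, scaled between plate controls, above about 75%, limit read from the data; inactive = activation under that limit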;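 also: 0% = zVAD with DMSO and 100% = DMSO alone without zVAD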
Calpain2 inh: calpain II (pig) inhibition; purified calpain II, fluorogenic peptide substrate, 30 min; inhibition, % at 16 µM; 220,000 compounds, 0.37% hits; AID 1236;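 active = inhibition above about 50%, limit read from the data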
14-3-3 Bad PPI: disrupts binding of bovine 14-3-3 zeta to phospho-Bad peptide | P63103 | TR-FRET 14-3-3zeta/Dy647-pBad peptide displacement, 1 h | inhibition, % at 21.7 µM | 220,000 compounds, 0.71% hits | AID 781;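 active = inhibition above about 70%, limit read from the data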;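 also: 0% = full 14-3-3 plus peptide FRET controls and 100% = background without 14-3-3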
Target sequence (P63103 whole entry, looked up): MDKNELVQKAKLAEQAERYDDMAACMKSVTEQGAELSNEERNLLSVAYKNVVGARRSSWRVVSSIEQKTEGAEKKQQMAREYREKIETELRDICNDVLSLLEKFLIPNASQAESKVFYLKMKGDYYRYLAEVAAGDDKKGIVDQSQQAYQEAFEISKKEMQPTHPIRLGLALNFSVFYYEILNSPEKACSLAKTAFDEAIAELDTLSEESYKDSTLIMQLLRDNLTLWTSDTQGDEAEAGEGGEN
TNF necrop inh: inhibitors of TNF-alpha induced necroptosis in Jurkat FADD-/- cells; Jurkat FADD-/- TNF necroptosis rescue, ATP luminescence, 24 h; 0 = TNF only, 100 = no-TNF cells; activation (protection from cell death), % at 10 µM; 220,000 compounds, 0.068% hits;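 active = activation, meaning protection from cell death, of at least 50% relative to plate controls; inactive = activation below 50%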;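 also: necroptosis triggered by 40 ng/mL TNF-alpha added together with compound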
Efa HMGR inh: blocks class II HMG-CoA reductase of Enterococcus faecalis; 190,000 compounds, 0.41% hits; purified E. faecalis HMGR, NADPH absorbance 340 nm kinetic; inhibition, % at 10 µM;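 active = inhibition above a set limit, the median over all tested compounds plus 3 SD, cut at about 9.5% in these data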;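 also: enzyme runs in reverse so mevalonate oxidation gives rising NADPH absorbance; 0% = complete reaction with DMSO and 100% = background rate lacking mevalonate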
ROMK mod: modulates human ROMK potassium channel activity. Tet-inducible ROMK, thallium flux fluorescence; actives lie on both sides. B-score at 10 µM. 130,000 compounds, 2% hits. AID 1918;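 active = signal ratio slope over the read window, or its plate-corrected B-score, at least 3 SD from the plate mean, either direction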;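 also: B-score of the F/F0 ratio slope over 7 to 12 s after thallium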
Target sequence (P48048 whole entry, looked up): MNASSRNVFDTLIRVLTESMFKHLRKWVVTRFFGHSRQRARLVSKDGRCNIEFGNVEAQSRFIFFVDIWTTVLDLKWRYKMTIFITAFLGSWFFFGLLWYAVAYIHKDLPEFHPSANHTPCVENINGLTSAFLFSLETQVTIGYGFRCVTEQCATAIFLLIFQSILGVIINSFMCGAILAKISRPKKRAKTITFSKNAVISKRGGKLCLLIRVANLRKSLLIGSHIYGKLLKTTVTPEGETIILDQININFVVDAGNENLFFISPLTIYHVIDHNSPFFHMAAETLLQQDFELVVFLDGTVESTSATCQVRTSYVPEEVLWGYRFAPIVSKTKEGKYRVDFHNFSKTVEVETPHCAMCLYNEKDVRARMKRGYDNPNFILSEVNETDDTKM
The depositor's hits bear a star; [ ] = remark or other dose.

How did Cc1ccc(-c2c[n+](Cc3ccc(Cl)c(Cl)c3)c3n2CCC3)cc1 do in these assays?
zVAD death inh: 0.0; Calpain2 inh: -11.5; 14-3-3 Bad PPI: -0.7; TNF necrop inh: 3.1; Efa HMGR inh: -5.3

What do the screens show for `COc1ccc(-c2ncc(CN3CCN(CCC(C)C)C(CCO)C3)cn2)cc1` (centres undefined)?
zVAD death inh: 0.7; Calpain2 inh: -11.8; 14-3-3 Bad PPI: -7.8; TNF necrop inh: -0.6; Efa HMGR inh: 0.7

Results for CC(=O)Nc1cc(OC(C)=O)c2nonc2c1OC(C)=O ?
zVAD death inh: -0.6; TNF necrop inh: -16.7; ROMK mod: -4.24*

How did CCOC(=O)C1=C(COc2ccc(F)cc2Cl)NC(=O)NC1c1cc(C)ccc1C (centres undefined) do in these assays?
zVAD death inh: -0.1; Calpain2 inh: 37.4; 14-3-3 Bad PPI: -13.9; TNF necrop inh: -1.1; Efa HMGR inh: 23.9*

How did O=c1[nH]c(/C=C/c2ccccc2[N+](=O)[O-])nc2ccccc12 do in these assays?
zVAD death inh: 6.6; Calpain2 inh: 33.2; 14-3-3 Bad PPI: 70.5*[fluorescence artefact?]; TNF necrop inh: 1.6; Efa HMGR inh: 1.6

How did Nc1n[nH]c(N)c1N=Nc1ccccc1 do in these assays?
zVAD death inh: -2.4; Calpain2 inh: 0.2; 14-3-3 Bad PPI: -3.8; TNF necrop inh: -4.2; Efa HMGR inh: -9.6; ROMK mod: 2.04

How did CC1(C)CC(NC(=S)NCc2ccc3c(c2)OCO3)CC(C)(C)N1 do in these assays?
zVAD death inh: 7.2; Calpain2 inh: 8.2; 14-3-3 Bad PPI: 17.7; TNF necrop inh: 3.3; Efa HMGR inh: 4.6; ROMK mod: 0.0059

Results for S=C(c1ccc(-c2cccc(Cl)c2)o1)N1CCCCC1 ?
zVAD death inh: -0.5; Calpain2 inh: 36.0; 14-3-3 Bad PPI: 2.6; TNF necrop inh: -1.3; Efa HMGR inh: -3.7

Results for O=C(O)c1ccc(/C=N/Nc2nc3ccccc3[nH]2)cc1 ?
zVAD death inh: -0.1; Calpain2 inh: 29.8; 14-3-3 Bad PPI: -1.9; TNF necrop inh: -2.2

What do the screens show for `Cc1ccc(C(=O)Cn2cnc3ccccc3c2=O)cc1`?
zVAD death inh: -0.3; Calpain2 inh: -6.2; 14-3-3 Bad PPI: -6.9; TNF necrop inh: 8.4; Efa HMGR inh: 10.1*

How did CCOC(=O)c1cc(-c2cccnc2)nn1-c1ccccc1C do in these assays?
zVAD death inh: 1.2; Calpain2 inh: -15.2; 14-3-3 Bad PPI: -10.8; TNF necrop inh: 0.1; Efa HMGR inh: 9.1; ROMK mod: -0.485

How did COc1ccc(Cc2noc(-c3ccccc3)n2)cc1OC do in these assays?
zVAD death inh: -0.7; Calpain2 inh: 1.7; 14-3-3 Bad PPI: -2.5; TNF necrop inh: -4.3; Efa HMGR inh: 15.2*; ROMK mod: -1.04

Results for Nc1ccc2nc(CN3CCOCC3)[nH]c2c1 ?
zVAD death inh: 0.1; Calpain2 inh: -22.2; 14-3-3 Bad PPI: 90.8*; TNF necrop inh: 0.6; Efa HMGR inh: -3.0; ROMK mod: 0.933

Results for CCOC(=O)c1ccc(NC(=O)COc2ccc(S(=O)(=O)NC(C)C)cc2)cc1 ?
zVAD death inh: -0.2; Calpain2 inh: 30.7; 14-3-3 Bad PPI: 72.1*; TNF necrop inh: -1.4; Efa HMGR inh: -2.4

How did Cc1ccc(C(=O)C2CCN(C(=S)NCC3CCCO3)CC2)cc1 (centres undefined) do in these assays?
zVAD death inh: -0.4; Calpain2 inh: 9.4; 14-3-3 Bad PPI: -9.9; TNF necrop inh: -0.7; Efa HMGR inh: -4.0; ROMK mod: 0.762

How did CC(C)S(=O)(=O)c1nsc2nc(=O)c(/C=C3\C=Nc4ccccc43)c(N)n12 do in these assays?
zVAD death inh: 2.5; Calpain2 inh: 2.8; 14-3-3 Bad PPI: 3.9; TNF necrop inh: 0.5; Efa HMGR inh: 3.3; ROMK mod: 1.65

How did c1ccc2cc3[nH]c(CN4CCOCC4)nc3cc2c1 do in these assays?
zVAD death inh: 0.3; Calpain2 inh: -34.5; 14-3-3 Bad PPI: 0.9; TNF necrop inh: -0.7; Efa HMGR inh: 10.2*

How did CC(=O)c1cc2c(cc1N/C(=N/S(=O)(=O)c1ccccc1)c1ccc(Cl)cc1)OCO2 do in these assays?
zVAD death inh: 0.4; Calpain2 inh: -48.0; 14-3-3 Bad PPI: 0.3; TNF necrop inh: 0.9; Efa HMGR inh: 13.4*

Results for CCCn1c(SCc2nc3ccccc3s2)n[nH]c1=O ?
zVAD death inh: -0.6; Calpain2 inh: 50.2*; 14-3-3 Bad PPI: 6.2; TNF necrop inh: 0.7; Efa HMGR inh: 4.2; ROMK mod: -0.0144

Results for CC(C)C1CC(CCN)(Cc2ccccc2)CCO1 (centres undefined) ?
zVAD death inh: -2.4; Calpain2 inh: -5.9; 14-3-3 Bad PPI: -1.1; TNF necrop inh: 3.7; Efa HMGR inh: -2.4; ROMK mod: -0.531

What do the screens show for `COc1ccc(C)cc1NC(=O)C(=O)NNC(=O)COc1ccc(Cl)cc1`?
zVAD death inh: 1.9; Calpain2 inh: -11.3; 14-3-3 Bad PPI: -8.8; TNF necrop inh: 1.4; Efa HMGR inh: -3.9; ROMK mod: 7.13*

What do the screens show for `CN1CCN(c2ccc(NC(=O)c3cccs3)cc2)CC1`?
zVAD death inh: 2.1; Calpain2 inh: -12.8; 14-3-3 Bad PPI: -10.3; TNF necrop inh: 0.6; Efa HMGR inh: -2.7; ROMK mod: -0.558

Results for O=C(O)c1cc(-c2ccccc2)n(-c2ccccc2C(=O)O)n1 ?
zVAD death inh: 2.5; Calpain2 inh: -10.6; 14-3-3 Bad PPI: 11.1; TNF necrop inh: 0.5; Efa HMGR inh: 9.6*

Results for O=C(N/N=C/c1ccc(OCC(=O)N2CCCCC2)cc1)c1ccccc1 ?
zVAD death inh: 0.0; Calpain2 inh: 10.5; 14-3-3 Bad PPI: -1.4; TNF necrop inh: -2.4; Efa HMGR inh: -5.5; ROMK mod: -0.0621

What do the screens show for `COc1cc(/C=C2\C(=O)ON=C2c2ccccc2)cc(Cl)c1O`?
zVAD death inh: 3.3; Calpain2 inh: 17.1; 14-3-3 Bad PPI: 2.8; TNF necrop inh: -5.1; Efa HMGR inh: 0.9; ROMK mod: -15.4*

Results for COc1cc(NC(=O)Cc2c(C(=O)O)n(C)c3ccccc23)cc(OC)c1OC ?
zVAD death inh: 2.1; Calpain2 inh: -32.4; 14-3-3 Bad PPI: -14.4; TNF necrop inh: 0.5; Efa HMGR inh: 0.6; ROMK mod: -0.969

Results for CCC(=O)Nc1ccc(C(=O)CSc2nc3ccccc3[nH]2)cc1 ?
Calpain2 inh: -43.6; 14-3-3 Bad PPI: -4.8; TNF necrop inh: 1.1; Efa HMGR inh: -5.9; ROMK mod: 0.117

Results for O=C(Cn1cnc2ccccc2c1=O)c1ccccc1 ?
zVAD death inh: 0.3; Calpain2 inh: -19.3; 14-3-3 Bad PPI: 4.2; TNF necrop inh: 10.0; Efa HMGR inh: -6.6; ROMK mod: -0.236

Screening data from PubChem BioAssay.
